PfHsp90 set2: growth inhibition of yeast expressing Plasmodium Hsp90. AID 504621. inhibition, % at 9.4 µM. hit rate 0.32% among 310,000. S. cerevisiae expressing PfHsp90, BacTiter-Glo ATP, 48 h; yeast lacking PDR1 and PDR3 efflux regulators;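 active = every replicate shows inhibition above about 80%, whatever the replicate mean, limit read from the data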;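 also: 0% = DMSO neutral controls and 100% = 20 µM radicicol positive controls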
tim23-1 inh: tim23-1 yeast growth inhibition | S. cerevisiae tim23-1 growth, BacTiter-Glo luminescence, 24 h | hit rate 1.3% among 330,000 | AID 463212 | inhibition, % at 20 µM;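 active = growth inhibition of the mutant yeast at or above 50%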;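 also: temperature-sensitive mutant grown at 25 °C; plate controls were DMSO-treated mutant yeast for no effect and medium wells lacking yeast for full effect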
tim10-1 inh: tim10-1 yeast growth inhibition | AID 463190 | inhibition, % at 20 µM | S. cerevisiae tim10-1 ts strain growth, BacTiter-Glo, 24 h | hit rate 2.2% among 330,000;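 active = inhibition of at least 40%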;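 also: mutant grown at 25 °C; 0% = DMSO wells with yeast and 100% = wells holding no yeast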
V-ATPase pHluor: alters yeast V-ATPase proton transport | response, % at 10 µM | AID 504577 | hit rate 0.37% among 350,000 | S. cerevisiae, pHLuorin cytosolic pH fluorescence; in the data active = response mostly above about 7.3%, no sharp cut-off; inactive = mostly below about 5.4%; also: actives read high
TIM10 inh: inhibits growth of TIM10 yeast strain | S. cerevisiae TIM10 strain growth, BacTiter-Glo luminescence, 24 h | inhibition, % at 10 µM | hit rate 1.4% among 330,000 | AID 463195;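 active = inhibition of 40% or more at the single tested concentration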;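 also: wild-type TIM10 isogenic control strain grown at permissive 25 °C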
tim10-1 confirm: tim10-1 yeast growth inhibition, confirmed | shares compounds with tim10-1 inh | S. cerevisiae tim10-1 ts strain growth, BacTiter-Glo, 24 h | inhibition, % at 20 µM | hit rate 56% among 7,400 | AID 463213;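 active = inhibition of yeast growth at or above a set limit in either of two repeat tests at 20 µM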;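 also: tim10-1 mutant grown at permissive 25 °C to find synthetic lethal compounds; 0% = DMSO yeast wells and 100% = medium wells without yeast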
TIM10 conf: TIM10 yeast growth inhibition, confirmed. shares compounds with TIM10 inh. S. cerevisiae tim10 strain growth, BacTiter-Glo luminescence, 24 h. inhibition, % at 10 µM. hit rate 63% among 4,600;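 active = inhibition of yeast growth at or above a set limit in either of two replicates at 10 µM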;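 also: this counterscreen used the strain with wild-type TIM10; 0% = yeast with DMSO and 100% = medium wells lacking yeast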
tim23-1 confirm: tim23-1 yeast growth inhibition, confirmed; inhibition, % at 20 µM; S. cerevisiae tim23-1 growth, BacTiter-Glo luminescence, 24 h; hit rate 83% among 4,400; shares compounds with tim23-1 inh;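 active = inhibition above about 39% in either of two replicate wells at 20 µM, limit read from the data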;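 also: temperature-sensitive tim23-1 mutant grown at 25 °C; 0% = DMSO wells with yeast and 100% = medium wells without yeast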
* marks the source's active call; other numbers are inactive results; x = no result given. Only some compounds are listed: those with a hit (about 3.7% of all), similar ones and a draw of the others.

SMILES | PfHsp90 set2 | tim23-1 inh | tim10-1 inh | V-ATPase pHluor | TIM10 inh | tim10-1 confirm | TIM10 conf | tim23-1 confirm
COc1cc(CN(C2CC2)S(=O)(=O)c2ccccc2Br)cc(OC)c1 | 11 | 44 | 20 | 0 | -16 | x | x | x
N/C(=N\OC(=O)c1ccoc1)c1ccc(Br)cc1 | 20 | 81* | 59* | 0 | 71* | 54* | 64* | 84*
Nc1cc(-c2ccc(OC(F)(F)F)cc2)nn1-c1ccc(Cl)c(Cl)c1 | x | 57* | 46* | 3 | 9 | 62* | x | 61*
O=C(O)c1cc(NC(=O)c2ccc(Cl)c([N+](=O)[O-])c2)cc(C(=O)O)c1 | 6 | 0 | -9 | -1 | 7 | x | x | x
O=C(CS(=O)c1ccc(C(F)(F)F)cc1[N+](=O)[O-])Oc1ccccc1 (configuration not stated) | -9 | 72* | 50* | -3 | 70* | 57* | 46* | 75*
Oc1ccc2ccccc2c1N=Nc1ccccn1 | 125* | 52* | 52* | 0 | 25 | 46* | x | 59*
COc1ccccc1C/C(N)=N/OC(=O)COc1ccc2ccccc2c1 | 15 | 52* | 48* | x | 55* | 64* | 43* | 77*
COc1ccccc1C/C(N)=N/OC(=O)COc1cccc2ccccc12 | x | 65* | 58* | 2 | 74* | 64* | 62* | 73*
CC(C)(C)C(=O)Nc1ccc(C(=O)OC2CCCCC2)cc1 | -5 | 50* | 41* | 2 | 39 | 28 | x | 42*
N#C/C(=C/c1ccc(-c2ccc([N+](=O)[O-])cc2)o1)c1nnc(N2CCOCC2)n1-c1ccccc1 | x | x | x | -2 | x | x | x | x
Cc1cccc(NC(=O)COC(=O)CN2C(=O)C3CCCCC3C2=O)c1C (configuration not stated) | x | x | x | 0 | x | x | x | x
Cc1ccc(C)c(S(=O)(=O)N2CCN(C(=O)Cn3cnc4c3c(=O)n(C)c(=O)n4C)CC2)c1 | 12 | -12 | -11 | 0 | -5 | x | x | x
COCCn1c(=O)[nH]c(=O)c2c1nc(-c1cc(Br)c3c(c1)OCO3)n2Cc1ccccc1 | 14 | 11 | 7 | 5 | 15 | x | x | x
O=C(O)COc1ccc(F)cc1Br | -6 | 6 | -1 | -2 | 3 | x | x | x
CCN(CC)S(=O)(=O)c1cc(NC(=O)c2ccc3c(c2)NC(=O)C(C)S3)ccc1C (configuration not stated) | -8 | -12 | 2 | 2 | 3 | x | x | x
COc1ccc([C@H]2C[C@@H](O)[C@H](n3cc(C4CC4)nn3)CN2C(=O)C2CCCCC2)cc1 | x | x | x | 2 | x | x | x | x
O=C1c2cccc3cc([N+](=O)[O-])cc(c23)C(=O)N1CC1CCCO1 (configuration not stated) | 29 | 52* | 41* | -19 | 15 | 23 | x | 44*
O=C(Nc1cccnc1)c1ccc([N+](=O)[O-])o1 | 8 | 10 | -5 | 1 | -29 | x | x | x
O=C1CC(=Nc2ccccc2)NN1c1ccccc1 | x | 59* | 55* | 0 | 49* | 45* | 44* | 76*
COc1ccc(CS(=O)(=O)/C(Cl)=C(/Cl)C(=O)Nc2ccc(OC)nc2)cc1 | -51 | 72* | 73* | -3 | 52* | 66* | 58* | 76*
Cc1ccc(O)c(Sc2cc(C)ccc2O)c1 | -20 | 53* | 47* | -3 | 27 | 28 | x | 45*
CCNC(=O)c1ccc(C2SCC(=O)N2Cc2ccco2)cc1 (configuration not stated) | 9 | 13 | 3 | 2 | 0 | x | x | x
COc1ccc(NC(=O)/C(Cl)=C(/Cl)S(=O)Cc2ccccc2)cn1 (configuration not stated) | 119* | 86* | 49* | 1 | 69* | 34* | 84* | 14
COC(=O)c1ccc2c(c1)C(C)(C)C(/C=C/c1ccc(O)cc1)=[N+]2C | 42 | 73* | 67* | -8 | 56* | 64* | 55* | 68*
O=C1CCC(=O)N1c1ccc(-c2nc3sc4c(c3c(=O)o2)CCC4)cc1 | 0 | 31 | 8 | -3 | 13 | x | x | x
SMILES | PfHsp90 set2 | tim23-1 inh | tim10-1 inh | V-ATPase pHluor | TIM10 inh | tim10-1 confirm | TIM10 conf | tim23-1 confirm
O=C(Sc1cccc2cccnc12)c1ccc(F)cc1 | x | 80* | 76* | x | 55* | 67* | 58* | 71*
S=c1[nH]nc(C2CCCCC2)n1/N=C/c1ccccc1Cl | -38 | 64* | 58* | 0 | 27 | 29* | x | 61*
Cc1ccc(C)c2c1[nH]c1ccc([N+](=O)[O-])cc12 | -36 | 68* | 50* | -1 | 39 | 31* | x | 51*
CCN(C[C@H]1N[C@@](CC)(C(=O)OC)[C@H]2C(=O)N(C)C(=O)[C@@H]12)S(=O)(=O)c1ccccc1 | 1 | -4 | -5 | 2 | 5 | x | x | x
Cc1ccc(-n2ccn(CC(=O)NCCc3ccccc3)c(=O)c2=O)cc1C | -21 | -9 | -2 | -1 | -11 | x | x | x
N#C/C(=C\c1ccccc1)C(=O)N(c1ccccn1)C1CCCCC1 | -74 | 71* | 49* | 2 | 58* | 70* | 67* | 58*
CN1CCN(C2=Cc3cc(Cl)ccc3Sc3cc(F)ccc32)CC1 | -5 | 78* | 57* | -1 | -15 | 40* | x | 67*
COc1cc(OC)c(NC(=S)Nc2cc(Cl)cc(Cl)c2)cc1Cl | -4 | 54* | 54* | 1 | 41* | 53* | -9 | 58*
Cc1nn2c(-c3ccncc3)nnc2c2ccccc12 | -59 | 52* | 57* | 3 | 76* | 65* | 74* | 43*
CCOC(=O)c1[nH]c2ccc(Cl)cc2c1NC(=O)c1nonc1C | -5 | 13 | 0 | 1 | 1 | x | x | x
O=c1c(-c2ccccc2)n[nH]c2ccccc12 | -3 | 26 | -41 | 1 | 7 | x | x | x
CCCCOc1ccc(C2=CSC3=NCCN23)cc1[N+](=O)[O-] | 12 | -9 | -24 | -2 | -6 | x | x | x
O=C(Cc1cccs1)N1CCN=C1SCc1ccccc1F | 30 | 24 | 16 | 5 | 3 | x | x | x
CCC(=O)NC(c1ccc(Cl)cc1Cl)c1ccc2cccnc2c1O (configuration not stated) | 111* | 61* | 48* | -3 | 6 | 25 | x | 52*
Cn1c(=S)[nH]c2c(c1=O)C(C)(C)Cc1ccccc1-2 | 17 | x | x | 1 | x | x | x | x
F[B-](F)(F)c1cncc2ccccc12 | 5 | x | x | -2 | x | x | x | x
CC1(C)Cc2c(c(N3CCOCC3)nc3sc4c(NCc5ccccc5)nnnc4c23)CS1 | -14 | 8 | 29 | 2 | 22 | x | x | x
CC(=NC1CC1)c1c(-c2ccccc2)[nH]n(-c2nc3ccccc3s2)c1=O | -15 | 53* | 53* | 0 | 64* | 56* | 49* | 52*
c1cc2c(c(CC3CO3)c1CC1CO1)OCCOCCOCCOCCO2 (configuration not stated) | x | x | x | 2 | x | x | x | x
Cc1ccc(Cl)cc1NC1=C/C(=N\S(=O)(=O)c2cccs2)c2ccccc2C1=O | 11 | 52* | 71* | 4 | 74* | 66* | 69* | 65*
Cc1ccc(N=N/C(=C\O)C(=O)c2ccc(Cl)cc2)cc1 | 107* | 60* | 48* | -2 | 36 | 42* | x | 63*
